Results as given in publication PMC4336329 (PLoS ONE, 2015).
The campaign covered roughly 310,000 compounds. About 14,000 (4.5%) showed an effect of 50% or more. Effects have a minus sign here. The sample as a whole holds a higher share of strong results than the screen did.

Target: human ether-à-go-go-related gene (hERG) potassium channel (human, UniProt Q12809)
Experiment: primary screen, population patch clamp on CHO cells stably expressing hERG; higher = less effect of the substance
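Also: peak tail current of the secondary pulse compared with the same well before compound.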

human ether-à-go-go-related gene (hERG) potassium channel, sequence (Q12809 whole entry, looked up): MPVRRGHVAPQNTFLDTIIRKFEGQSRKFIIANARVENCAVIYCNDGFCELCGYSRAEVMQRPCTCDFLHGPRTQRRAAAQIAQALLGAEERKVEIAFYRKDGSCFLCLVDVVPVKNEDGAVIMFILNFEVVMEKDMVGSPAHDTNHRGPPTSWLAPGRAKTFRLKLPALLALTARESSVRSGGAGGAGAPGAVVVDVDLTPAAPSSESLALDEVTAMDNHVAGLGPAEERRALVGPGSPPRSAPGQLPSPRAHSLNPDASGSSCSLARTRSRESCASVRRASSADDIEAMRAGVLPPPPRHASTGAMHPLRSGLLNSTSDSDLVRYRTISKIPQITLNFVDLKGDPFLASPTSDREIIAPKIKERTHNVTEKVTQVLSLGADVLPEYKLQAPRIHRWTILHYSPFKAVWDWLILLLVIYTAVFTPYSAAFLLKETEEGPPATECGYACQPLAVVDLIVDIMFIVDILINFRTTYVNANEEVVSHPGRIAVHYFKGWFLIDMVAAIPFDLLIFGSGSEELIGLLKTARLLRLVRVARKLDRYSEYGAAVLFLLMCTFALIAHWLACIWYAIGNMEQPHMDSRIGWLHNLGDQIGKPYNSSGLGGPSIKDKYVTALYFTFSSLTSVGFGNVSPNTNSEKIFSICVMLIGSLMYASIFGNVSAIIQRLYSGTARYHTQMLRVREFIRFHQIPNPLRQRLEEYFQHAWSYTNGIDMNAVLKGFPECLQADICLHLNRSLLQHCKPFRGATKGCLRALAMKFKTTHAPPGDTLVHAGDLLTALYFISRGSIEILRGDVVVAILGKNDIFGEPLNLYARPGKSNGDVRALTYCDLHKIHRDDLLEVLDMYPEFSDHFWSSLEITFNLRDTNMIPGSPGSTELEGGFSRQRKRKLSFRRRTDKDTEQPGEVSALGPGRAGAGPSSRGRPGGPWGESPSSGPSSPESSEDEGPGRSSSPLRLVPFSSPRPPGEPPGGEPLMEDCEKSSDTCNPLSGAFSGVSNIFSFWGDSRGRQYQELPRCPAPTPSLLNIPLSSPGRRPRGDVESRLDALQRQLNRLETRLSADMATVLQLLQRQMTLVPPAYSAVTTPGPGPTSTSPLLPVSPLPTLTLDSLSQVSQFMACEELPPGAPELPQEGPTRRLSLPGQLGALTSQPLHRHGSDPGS

Compound	hERG current change (%, negative = inhibition) at 10uM [%]
O=S(=O)(c1cccc(-c2nc3ccccc3s2)c1)N1CCOCC1	-7.39
O=C(NCCOc1cccc2cccnc12)c1cccs1	-12.8
C/C(=N\NC(=O)COc1ccc(C)cc1C(C)C)c1ccc(-n2ccnc2)cc1	-33.4
O=C1CCCc2c1cc(C(=O)O)c(=O)n2-c1ccccc1	13.9
Cc1ccc2c(c1)[C@@H]1CN(C)CC[C@@H]1N2S(=O)(=O)c1ccc(F)cc1.Cl	-29.1
CC(C)Nc1nc(NC(C)(C)C)nc(Oc2ccc(=O)n(C)n2)n1	-15.3
CN1CCNC(=O)C1CC(=O)NCCc1ccccc1F (stereo not drawn)	13.4
CC(=O)c1ccc(N2CCN(C(=O)CCS(=O)(=O)c3ccc(C)cc3)CC2)cc1	-41
Cc1cccc(NS(=O)(=O)c2cccc(C(=O)NCc3ccccc3CN3CCOCC3)c2)c1	-26
Cc1ccc(S(=O)(=O)N2CCOCC2)cc1NC(=O)CSc1nnc2cc(C)c3ccccc3n12	-61.8
O=C(c1cc2nc(-c3ccccc3)cc(C(F)(F)F)n2n1)N1CCOCC1	-29.3
O=C(c1ccc(=O)n(Cc2ccccc2)n1)N1CCN(C/C=C/c2ccccc2)CC1	-51.9
O=C(CNc1cccc(S(=O)(=O)N2CCCCCC2)c1)Nc1cccc([N+](=O)[O-])c1	-71.9
CCOc1ccc(C(=O)CCC(=O)Nc2ncccc2O)cc1	5.51
CCOC(=O)c1cc(-c2ccccc2)nc2c1c(C)nn2-c1ccccn1	-6.42
CCOc1ccc(C(=O)OCC(=O)NC(C)C)cc1	22.3
COCCCn1c(=NC(=O)c2ccccc2)c(C#N)cc2c(=O)n3cccc(C)c3nc21	-71.5
N#Cc1ccc(C23CC4(C2)[C@H](CN(Cc2ccc(-c5ccccc5)cc2)[C@@H]4c2ccccc2)C3c2ccc(C(F)(F)F)cc2)cc1 (stereo partly drawn)	6.84
Cc1ccccc1-n1nnc2c(=O)oc3ccccc3c21	8.96
CC(C)(C)C(=O)Oc1ccc2cc(-c3ccc4ccccc4n3)c(=O)oc2c1	-10.5
O=C(COc1ccc2ccccc2c1)N1CCN(C(=O)c2ccc([N+](=O)[O-])cc2)CC1	-76.5
COc1ccc(C(=O)NCC(=O)N2CCc3ccccc3C2)cc1	-2.27
CC(C)=CC(=O)N1CCC(N2CCC(C(=O)N3CCOCC3)CC2)CC1	28.3
Cc1oc(-c2cccs2)nc1CSCC(=O)NC1CC1	-3.82

Compound	hERG current change (%, negative = inhibition) at 10uM [%]
O=C(NCCCN1CCOCC1)c1onc(CSc2ccncc2)c1C(=O)NCCCN1CCOCC1	-5.25
Cc1cc(-n2c(C)cc(C(=O)CSc3nncn3C(C)C)c2C)no1	9.21
C/C=C(\C)C(=O)NCCN1C2=NC[C@H](Cc3ccc(O)cc3)N2C[C@@H]1Cc1ccc(OC)cc1	-2.89
CCOC(=O)C1(CCOc2ccccc2)CCN(Cc2ccc(O)c(OC)c2)CC1	-75.4
COc1cccc(NC(=O)C2CC2)c1	2.97
CCn1c(SCC(=O)Nc2ccc(C(C)=O)cc2)nc2nc3c(cc2c1=O)CCCC3	-20.5
O=C(c1ccc2nc[nH]c2c1)N1CCN(c2cccc(C(F)(F)F)c2)CC1	-11.4
O=C(CN1CCOCC1)Nc1ccc(OCc2ccccc2)cc1	-21.3
CC(=O)N=c1c(C#N)cc2c(=O)n3cccc(C)c3nc2n1CCCOC(C)C	-50.4
N#C/C(=C\c1ccc(O)c(O)c1)C(=O)NCCCc1ccccc1	-1.59
CCCc1cc(-n2ccnc2C)n2c(nc3ccccc32)c1C#N	0.616
CC(C)(CN1CCNCC1)NS(=O)(=O)c1ccc(Cl)cc1	-60.3
C/C(=N/NC(=O)c1ccc2c(c1)OCO2)c1ccc(NC(=O)c2ccc(F)cc2)cc1	9.33
O=C(COc1ncnc2ccccc12)Nc1ccc(S(=O)(=O)N2CCOCC2)cc1	9.94
Cc1ccc(C)c(C(=O)COC(=O)Cn2[nH]c(=O)c3ccccc3c2=O)c1	5.51
CC1=C(C(=O)OCc2ccccc2)C(c2ccsc2)NC(=O)N1C (stereo not drawn)	-37.7
Cl.O=C(CCN1CCN(CCO)CC1)Nc1ccc(C2CCCC2)cc1	-43
CCN(CC)c1ccc(/C=N/O)cc1	18.3
CCS(=O)(=O)N1CCN=C1SCc1cccc(F)c1	14.7
COCCNC(=O)CN1C(=O)COc2ccc(S(=O)(=O)N3CCCCCC3)cc21	20.3
CCOC(=O)N1CCC(Nc2c(N3CCN(c4cccc(C(F)(F)F)c4)CC3)c(=O)c2=O)CC1	-76.8
COc1cccc(CNC(=O)CCC2CCCN(C(=O)c3ccoc3C)C2)c1 (stereo not drawn)	5.6
Cn1cc([C@@H]2C[C@H]3CN(Cc4cccc(Cl)c4)C(=O)[C@]34CCCN24)c2ccccc21	-72.7
Cc1c(NC(=O)C2Cc3ccccc3CN2C(=O)c2ccco2)c(=O)n(-c2ccccc2)n1C (stereo not drawn)	-13.7

Compound	hERG current change (%, negative = inhibition) at 10uM [%]
C=C(C)CNC(=S)N/N=C1\CCCCc2ccccc21	-60.3
COc1ccc(SC[C@H](CC(C)C)N2CCN(CCc3ccccc3)CCC2=O)cc1	-71.3
CC(C)n1c(SCC(=O)N2CCN(C)CC2)nc2c1c(=O)n(C)c(=O)n2C	2.15
CCOC(=O)N1CCC(N(CCCOC)C(=O)Nc2ccc(CC)cc2)CC1	-48.6
COc1ccc(CNC(=O)CN(c2cccc(OC)c2)S(C)(=O)=O)cc1	2.47
CCOc1cc(/C=C(\C#N)C(=O)NCC2CCCO2)ccc1O (stereo not drawn)	-3.03
COc1cc(CC(=O)Oc2ccc3c(c2)OCO3)cc(OC)c1OC	-2.51
O=C(c1oc2ccccc2c1CSCc1ccccc1)N1CCN(c2ncccn2)CC1	1.59
CCOc1ccc(NC(=O)C(C)NC(=O)c2ccccc2Cl)cc1S(=O)(=O)N1CCCC1 (stereo not drawn)	-14.3
O=C(O)COc1ccccc1Cc1ccccc1	5.22
O=C(COc1ccc(-n2cnnn2)cc1)Nc1cccc(Cl)c1Cl	16.8
COc1cccc(Nc2nnc(Cc3cccnc3)c3ccccc23)c1	-75.8
Cc1cccc(NC(=S)NCCC(c2ccccc2)c2ccccc2)c1	12
COc1ccccc1N(C)S(=O)(=O)c1ccc(C(=O)Nc2ccncc2)cc1	-28.6
CCn1c(SCc2ccc(C#N)cc2)nnc1-c1cccc(Cl)c1	-73.6
COc1ccc(N2CCN(S(=O)(=O)CCNC(=O)C3CCCCC3)CC2)cc1	5.98
Cl.c1ccc2c(c1)nc1n2CCN1CCN1CCCC1	-3.08
COc1ccc(/C=N/Nc2cc(C)nc3c(C)cccc23)cc1	-57.5
COc1ccc(CN2CCC(Oc3ccc(C(=O)NCc4ccccn4)cc3)CC2)c(F)c1	-12.6
CC(=O)Nc1ccc(SC[C@H](Cc2ccccc2)N2CC[C@@H](O)CCC2=O)cc1	-7.75
COc1ccc(NS(=O)(=O)c2cccc3nsnc23)cc1Cl	11.2
O=C(O)CN(Cc1ccco1)S(=O)(=O)c1ccccc1	11.6
CCN(C(=O)COC(=O)CCC(=O)c1cccs1)c1c(N)n(Cc2ccccc2)c(=O)[nH]c1=O	-4.97
COc1ccc(/C=C/CN2CCC(Oc3ccc(C(=O)N4CCCCC4)cc3)CC2)cc1	-53.6

Compound	hERG current change (%, negative = inhibition) at 10uM [%]
CC1(C)CC(=O)c2cc(C(=O)NCc3ccco3)c(=O)n(-c3ccccc3)c2C1	-19.7
CCCCCN(C(=O)COC(=O)CSc1ccc([N+](=O)[O-])cc1)c1c(N)n(CCCC)c(=O)[nH]c1=O	-40.5
Cc1cccc(NS(=O)(=O)c2cccc3cccnc23)n1	4.27
CCn1c(COc2ccc(Cl)cc2)nnc1SCc1nc2ccccc2[nH]1	-17.7
CC(C)CN1CCC(=O)N(CCSc2ccc(Br)cc2)CC1	-61.3
COc1cc(OC)c(S(=O)(=O)NC(C)C)cc1S(=O)(=O)NC(C)C	2.64
Cc1cc2nc(-c3ccc(SCC(=O)Nc4ccc5c(c4)OCCO5)nc3)[nH]c2cc1C	2.26
COc1ccccc1CCN1CCCC(CN(C)C(=O)c2ccco2)C1 (stereo not drawn)	-68.9
Cc1cc2oc(=O)cc(CN3CCN(Cc4ccccc4)CC3)c2cc1O	-53.3
CC(C)c1ccc(Nc2nnc(SCC(=O)Nc3ncc(S(=O)(=O)c4ccc([N+](=O)[O-])cc4)s3)s2)cc1	13.8
COc1cc(NC(=O)COC(=O)Cc2ccc(-c3ccccc3)cc2)cc(OC)c1	3.6
CC1CCN(CCOc2cccc(Br)c2)CC1.O=C(O)C(=O)O	-20.3
Cl.c1ccc(C(c2nnnn2Cc2ccco2)N2CCN(C3CCCC3)CC2)cc1 (stereo not drawn)	-53.5
Br.CCOc1ccc(C2=CS/C(=C(\C#N)c3nnc4n3CCCCC4)N2CC)cc1	-47.3
Cn1cnnc1SCCCN1C(=O)c2cccc3cccc(c23)C1=O	-30.6
CC(C)c1ccc(OCC(=O)Nc2ccccc2C(=O)N2CCOCC2)cc1	-18.9
CCOc1ccc(C(=O)C2CCN(CC(=O)Nc3nccs3)CC2)cc1	-68.3
Cn1c(=O)oc2cc(S(=O)(=O)NC3CCN(Cc4ccccc4)CC3)ccc21	-36.4
COc1cc2c(cc1NC(=O)C(C)OC(=O)/C=C/c1ccc(OC(F)F)cc1)oc1ccccc12 (stereo not drawn)	7.07
O=C(C1CCCCN1S(=O)(=O)c1ccccc1)N1CCCCC1 (stereo not drawn)	-1.03
Cc1sc2ncnc(NCCc3ccc(S(N)(=O)=O)cc3)c2c1C	12.6
